Hits are enriched below; roughly 2.7% of the tested compounds scored in any of these assays.
KDM5B inh = KDM5B demethylase inhibition; Potency, µM (series often up to 57.7 µM), most hits filed as inhibitors; Q9UGL1; AID 1347165; actives 2.6% (n = 220,000); KDM5B demethylase, FDH-coupled NADH fluorescence (FDH is formaldehyde dehydrogenase); note: nearly all actives have a fitted effect of over 70% in size
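KDM5BΔAP (200 nM final) in 50 mM HEPES pH 7.5, 0.01% Tween-20 was preincubated 10 min at RT with compound over a concentration range. Substrate mix (H3K4me3 12.5 µM, α-KG 25 µM, Fe²⁺, ascorbate, NAD⁺, FDH) was added, and NADH fluorescence change over 30 min gave dose-response curves.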
IP6K1 inh = IP6K1 kinase inhibition | Q92551 | IP6K1 kinase, ADP-Glo luminescence, 2 h; active compounds read low | activity change, % (series mostly up to about 58 µM) | actives 0.81% (n = 140,000); in the data active = activity change below about -25%
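ADP-Glo luminescence measures ADP made by human IP6K1 during a 2 h RT reaction with ATP/IP6 (mix at 1.3 mM/130 uM); top library doses 57.5 and 19.1 uM final.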
Large screens that a line does not name were inactive.

COCCNC(=O)c1cc(-c2ccc(OC)cc2)nc2c1c(C1CCCN1)nn2C (configuration not stated)	KDM5B inh 79µM
CCOC(=O)N1CCN(C(=O)CSc2nnc(-c3ccc(Cl)cc3)n2Cc2ccco2)CC1	none (no result: IP6K1 inh)
C=CCN(CC=C)Cc1nnc2cc(-c3nc(-c4ccccc4)no3)ccn12	KDM5B inh 25µM
COc1ccc(NC(=O)Cn2ccn3nc4c(c3c2=O)CCCC4)cc1OC	none
CCN(CC)c1cc(CCC(=O)NCCOC)ccn1	KDM5B inh 18µM
O=C1NC(Cc2c[nH]c3ccccc23)C(=O)NC1Cc1c[nH]c2ccccc12 (configuration not stated)	none (no result: KDM5B inh)
Cc1noc(C)c1-c1cc2cc(CO)oc2c(-c2cccc(OC(C)C)c2)n1	KDM5B inh 25.1µM
O=C(NCc1ccc(OC(F)(F)F)cc1)c1n[nH]c(=O)c2ccccc12	none (no result: IP6K1 inh)
O=C(C1Cn2cccc2C(=O)N1Cc1ccccc1)N1CCN(c2ncccn2)CC1 (configuration not stated)	KDM5B inh 18µM
CCC(=O)NCCCNC(=O)c1cc(-c2ccccc2)nc2ccccc12	none (no result: IP6K1 inh)
Cc1ccc(S(=O)(=O)N2CCCC(CCC(=O)N3CCc4ccccc4C3)C2)cc1 (configuration not stated)	KDM5B inh inconclusive
CNC(=O)c1cc(NC(=O)C2CCC2)cc2nc(C)ccc12	KDM5B inh 31.6µM
Cc1c(-c2ccc(F)cc2)[nH]c2ccc(CNC(=O)[C@@H]3CCCO3)cc12	KDM5B inh 28µM
Cc1cc(C)cc(NC(=O)C(=O)NCC(c2ccc3c(c2)OCO3)N2CCN(C)CC2)c1 (configuration not stated)	none
NC(=O)NO	none (no result: KDM5B inh)
Cc1cccc(N2CCN(C(=O)C3CCN(C(=O)C4CC4)CC3)CC2)n1	KDM5B inh 22.4µM
Cc1cn2nc(C(=O)NCc3ccccn3)cc2c(=O)[nH]1	KDM5B inh inconclusive
CC(NC(=O)COc1ccc(F)cc1)C(=O)N1CCN(c2ccccn2)CC1 (configuration not stated)	KDM5B inh 28µM
c1ccc(-c2nn3c(COc4ccc5c(c4)OCO5)nnc3s2)nc1	none (no result: IP6K1 inh)
N#Cc1nc(-c2ccccc2F)oc1N1CCCCCC1	none (no result: IP6K1 inh)
OCC1CN(c2ncccn2)CC12CCN(Cc1ccc3cc[nH]c3c1)CC2 (configuration not stated)	KDM5B inh 28µM
O=C(c1cccc2[nH]ccc12)N1CCCC(n2cc(-c3nc(C4CC4)no3)nn2)C1 (configuration not stated)	KDM5B inh inconclusive
CNc1ncccc1C(=O)N[C@@H]1COCC[C@@H]1OCc1ccccc1	KDM5B inh 28.2µM
C#CCOC(=O)c1ccccc1C(=O)N(C1CCCCC1)C1CCCCC1	none (no result: IP6K1 inh)
COc1ccc2c(c1)CN(Cc1ccccc1)C(=O)CCN2CC(O)COc1ccccc1 (configuration not stated)	none (no result: KDM5B inh)
CCc1noc(-c2ccn3c(CNC(=O)c4ccncc4)nnc3c2)n1	KDM5B inh 25.1µM
COc1ccc(OCC2(C)COc3ccc(C(=O)NCCc4ccccc4)cc3N2)cc1 (configuration not stated)	KDM5B inh 32µM
COCCn1cnc2ccc(-c3ccc(F)c(Cl)c3)nc2c1=O	KDM5B inh 32µM
CN1CC(=O)N(C2CCCNC2)Cc2c1ncnc2N(C)Cc1ccc(F)cc1 (configuration not stated)	KDM5B inh 22µM
CCOC(=O)CNC(=O)c1cc2c(=O)n3cccc(C)c3nc2n1C	KDM5B inh inconclusive
CC(=O)N1N=C(c2cccc(O)c2)CC1c1ccco1 (configuration not stated)	none (no result: IP6K1 inh)
CC(=O)Nc1ccc(/C(C)=N\OCC(=O)NC(C)c2ccccc2)cc1 (configuration not stated)	none (no result: IP6K1 inh)
COC(=O)c1c(SC)nc2ccccc2c1OCc1cc(C)ccc1C	none
CC(C)(C)C1CCC(C(=O)N/N=C/c2ccc(Cl)s2)CC1 (configuration not stated)	none (no result: IP6K1 inh)
O=S(=O)(Nc1nc2ccccc2nc1Nc1ccc(F)c(Cl)c1)c1cccs1	none (no result: IP6K1 inh)
O=C(c1cccc2[nH]ccc12)N1CCC([C@@H]2CNC[C@H]2CO)CC1	KDM5B inh inconclusive
CCOC(=O)c1c(NC(=O)COc2ccc(OC)cc2)sc(C)c1Cc1ccc2c(c1)OCO2	none (no result: IP6K1 inh)
CCC(=O)Nc1nc2ccc(CC(=O)N3CCN(c4ccc(F)cc4)CC3)cc2s1	none (no result: IP6K1 inh)
O=C(O)c1ccc(-c2ccc(N3CCCCCC3)nc2)cc1	KDM5B inh inconclusive
CNC(=O)Cn1c(CO)cnc1SCc1ccc(Br)cc1	none (no result: IP6K1 inh)
CN(C)CC1(O)CCC2(CCN(C(=O)c3nccc4ccccc34)CC2)CC1	none
Cc1cc(C)c(NC(=O)CN(C)Cc2ncc(-c3ccc(F)cc3)o2)c(C)c1	none (no result: IP6K1 inh)
Cc1ccc(Cl)cc1NC(=O)c1ccccc1-c1ccccc1	none (no result: IP6K1 inh)
COc1ccc(-c2nccn3cc(C(=O)NCc4ccc(OC)c(OC)c4)nc23)cc1	KDM5B inh inconclusive
CC(C)c1ccc(CNC(=O)c2ccc(Cn3ccn4nc5c(c4c3=O)CCCC5)cc2)cc1	KDM5B inh 28.2µM
C=CCOc1c(OC)ccc2c1CN(Cc1ccco1)C(=O)CCN2C[C@@H](O)COCc1ccccc1	none (no result: KDM5B inh)
Cc1ccc(CNC(=O)CCc2ccnc(N3CCCC3)c2)cc1	KDM5B inh 31.6µM
N#Cc1ccc(/C=C/C(=O)N2CCC(c3nc4ccccc4o3)CC2)cc1	none (no result: IP6K1 inh)
Cc1nn(C)c(C)c1C(C)C(=O)Nc1cc(F)c(N(C)C)c(F)c1 (configuration not stated)	none (no result: IP6K1 inh)
O=C(NCc1ccccc1F)c1cc(-c2ccc(F)cc2)c2nncn2n1	none (no result: KDM5B inh)
O=S(=O)(Cc1ccccc1F)N1CCC(Cc2nc(-c3ccncc3)n[nH]2)C1 (configuration not stated)	none (no result: KDM5B inh)
CCCCNC(=O)c1cc(NC(=O)CC)cc2nc(C)ccc12	KDM5B inh 25.1µM
Cc1cc(OCc2n[nH]c(=S)n2CC2CCCO2)cc(C)c1Cl (configuration not stated)	none (no result: IP6K1 inh)
COc1ccc(F)cc1-c1ccc(CN2CCC(NC(=O)c3cccc(Cl)c3)C2)cc1 (configuration not stated)	none (no result: KDM5B inh)
O=C(CSc1n[nH]c(-c2ccccc2)n1)N1CCCC1c1ccc2c(c1)OCCO2 (configuration not stated)	none (no result: IP6K1 inh)
c1cncc(-c2nc(Sc3ccc4c(c3)OCCCO4)c3ccccc3n2)c1	none (no result: IP6K1 inh)
Cc1noc2c(Nc3ccc(C(N)=O)cc3)cc(-c3ccc(F)cc3)nc12	KDM5B inh 15.8µM
COc1ccccc1Nc1ccnc(N2CCN(C(=O)c3ccc(F)cc3)CC2)n1	none (no result: KDM5B inh)
O=S(=O)(c1ccccc1)N1CCN(c2nc3ccccc3o2)CC1	none (no result: IP6K1 inh)
Cc1ccc(CNCc2ccc(-c3ccc(F)cc3)o2)cc1	none (no result: IP6K1 inh)
CN(CC(=O)Nc1ccccc1Cl)C(=O)CSc1ncnc2scc(-c3ccccc3)c12	none (no result: IP6K1 inh)
O=c1c2nc(N3CCC(c4ccccc4)CC3)ccc2ncn1Cc1ccccn1	KDM5B inh inconclusive
COc1ccc(Cl)cc1-c1ccc2c(c1)C(=O)N1CC[C@H](N)[C@H]1C(=O)N2	KDM5B inh inconclusive
CN(C)CCNC(=O)c1nc2nc(-c3ccccc3)c(-c3ccccc3F)cc2n1C	none
CC(Sc1ccc(F)cc1)C(=O)NC1(C#N)CCCCC1 (configuration not stated)	none (no result: IP6K1 inh)
CCOc1cc(/C=C2/NC(=O)NC2=O)cc(I)c1OCC	none (no result: IP6K1 inh)
COc1ccccc1C(=O)NC1CCN(Cc2cccc(-c3ccc(SC)cc3)c2)CC1	none (no result: KDM5B inh)
CC(C)Oc1ccc(C(=O)N2CCCCC2CCN2CCOCC2)cc1 (configuration not stated)	none (no result: IP6K1 inh)
COc1ccc(CNC(=O)CNC(=O)c2cccc(-c3ccc(SC)cc3)c2)cc1OC	none (no result: KDM5B inh)
CCCn1nc(C(=O)Nc2ccc(Br)cc2F)c2ccccc2c1=O	none (no result: IP6K1 inh)
